Experimental data: PubChem BioAssay (NCATS)
Values joined by “and” are separate entries in the source; they are usually repeats but may differ in a detail not shown here. Identical values can stand only once. Results filed as inconclusive are left out. Active and inactive are the calls of the source. Calls follow the shape of the dose curve; as a rule, active = well fitted inhibition curve with a large enough effect; inconclusive = small, poorly fitted or top-dose-only effect; inactive = flat fitted curve, though single readings scatter.

Legend:
P93_24 = assay: qHTS profiling for inhibitors of Plasmodium falciparum proliferation (AID 504749);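 also: 0% = DMSO vehicle and full inhibition = artemisinin control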; conditions: P. falciparum in erythrocytes, SYBR Green DNA, 72 h; series mostly up to 28.7 µM
Method in brief: (§1)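 Quantitative HTS: compounds pinned into medium, infected erythrocytes added (0.3% parasitemia, 2.5% hematocrit), 72 h culture at 37 C under 5% CO2. Saponin/Triton lysis with SYBR Green I, overnight RT, then fluorescence read.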

P94_40 = assay: as above; conditions: P. falciparum in erythrocytes, SYBR Green DNA, 72 h; series mostly up to 28.7 µM
Method in brief: as §1

PAD = assay: as above; conditions: P. falciparum in erythrocytes, SYBR Green DNA, 72 h; series mostly up to 28.7 µM
Method in brief: as §1

PC15 = assay: as above; conditions: P. falciparum in erythrocytes, SYBR Green DNA, 72 h; series mostly up to 28.7 µM
Method in brief: as §1

PC26 = assay: as above; conditions: P. falciparum in erythrocytes, SYBR Green DNA, 72 h; series mostly up to 28.7 µM
Method in brief: as §1

PC49 = assay: as above; conditions: P. falciparum in erythrocytes, SYBR Green DNA, 72 h; series mostly up to 28.7 µM
Method in brief: as §1

SC27B = assay: as above; conditions: P. falciparum in erythrocytes, SYBR Green DNA, 72 h; series mostly up to 28.7 µM
Method in brief: as §1

TAB109 = assay: as above; conditions: P. falciparum in erythrocytes, SYBR Green DNA, 72 h; series mostly up to 28.7 µM
Method in brief: as §1

TAB113 = assay: as above; conditions: P. falciparum in erythrocytes, SYBR Green DNA, 72 h; series mostly up to 28.7 µM
Method in brief: as §1

TAB165 = assay: as above; conditions: P. falciparum in erythrocytes, SYBR Green DNA, 72 h; series mostly up to 28.7 µM
Method in brief: as §1

CRL-7250 = normal cell line; assay: Cytotoxic Profiling of Annotated Libraries Using Quantitative High-Throughput Screening (AID 1296008); conditions: Five cell lines viability, CellTiter-Glo ATP luminescence, 48-72 h; max response: stronger effect = lower value; also: potency is read from the fitted curve at half-maximal effect; as to max response: % is scaled to controls: 0 for no effect and ±100 for the full control effect
Method in brief: (§2)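 Compounds were pin-transferred onto cells and incubated 48 or 72 hr at 37 degree Celsius, 95% humidity. CellTiter-Glo was added, plates sat 10 min at room temperature, then ATP-coupled luminescence was imaged as the viability read-out.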

HEK293 = assay: as above; conditions: Five cell lines viability, CellTiter-Glo ATP luminescence, 48-72 h; max response: stronger effect = lower value
Method in brief: as §2

HaCat [1] = assay: as above; conditions: Five cell lines viability, CellTiter-Glo ATP luminescence, 48-72 h; max response: stronger effect = lower value
Method in brief: as §2

KB-3-1 = assay: as above; conditions: Five cell lines viability, CellTiter-Glo ATP luminescence, 48-72 h; max response: stronger effect = lower value
Method in brief: as §2

NIH3T3 = assay: as above; conditions: Five cell lines viability, CellTiter-Glo ATP luminescence, 48-72 h; max response: stronger effect = lower value
Method in brief: as §2

MCC-13 = assay: qHTS assay to identify novel small-molecules to repurpose for Merkel cell carcinoma treatment (AID 1296009); conditions: MCC and control cell lines, CellTiter-Glo viability, 72 h; series mostly up to 46 µM; also: potency is read from the fitted curve at half-maximal effect
Method in brief: (§3)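 Viability readout: ATP luminescence (CellTiter-Glo) after 72 hr drug exposure at 37 degree celsius. Dose-response format was 8 points for NPC and 11 points for MIPE; data normalized to in-plate controls.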

MCC-26 = assay: as above; conditions: MCC and control cell lines, CellTiter-Glo viability, 72 h; series mostly up to 46 µM
Method in brief: as §3

W2 = assay: qHTS profiling for inhibitors of Plasmodium falciparum proliferation (AID 504749);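 also: 0% = DMSO vehicle and full inhibition = artemisinin control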; conditions: P. falciparum in erythrocytes, SYBR Green DNA, 72 h; series mostly up to 28.7 µM
Method in brief: as §1

HACAT [2] = assay: qHTS assay to identify novel small-molecules to repurpose for Merkel cell carcinoma treatment (AID 1296009); conditions: MCC and control cell lines, CellTiter-Glo viability, 72 h; series mostly up to 44.8 µM; also: potency is read from the fitted curve at half-maximal effect
Method in brief: as §3

HEK293T = assay: as above; conditions: MCC and control cell lines, CellTiter-Glo viability, 72 h; at 44.8 µM (top of the series) unless noted
Method in brief: as §3
Also: nearly all actives have a fitted effect of over 60% in size.

COC(=O)Nc1nc2ccc(C(=O)c3cccs3)cc2[nH]1
inactive: Potency (P93_24) | Potency (P94_40) | Potency (PAD) | Potency (PC15) | Potency (PC26) | Potency (PC49) | Potency (SC27B) | Potency (TAB109) | Potency (TAB113) | Potency (TAB165) | max response (HaCat [1]) 3.37% and -11.6%
active: Potency (CRL-7250) 46.9 nM and 188 nM | Potency (HEK293) 94.4 nM | Potency (KB-3-1) 16.6 nM and 231 nM | Potency (NIH3T3) 168 nM | Potency (MCC-13) 148 nM and 266 nM | Potency (MCC-26) 132 nM

CS(=O)(=O)CCNCc1ccc(-c2ccc3ncnc(Nc4ccc(OCc5cccc(F)c5)c(Cl)c4)c3c2)o1
active: Potency (HEK293) 4.18 µM and 6.68 µM and 9.2 µM | Potency (HaCat [1]) 46.9 nM and 266 nM
inactive: Potency (P93_24) | Potency (P94_40) | Potency (PAD) | Potency (PC15) | Potency (PC26) | Potency (PC49) | Potency (SC27B) | Potency (TAB109) | Potency (TAB113) | Potency (TAB165) | Potency (W2) | outcome (CRL-7250) | max response (KB-3-1) 0.0192% | max response (NIH3T3) -52.4% | Potency (MCC-13) | Potency (MCC-26)

CC(C)Cc1ccc(C(C)C(=O)O)cc1 (stereo not given)
inactive: Potency (P93_24) | Potency (P94_40) | Potency (PAD) | Potency (PC15) | Potency (PC26) | Potency (PC49) | Potency (SC27B) | Potency (TAB109) | Potency (TAB113) | Potency (TAB165) | Potency (W2) | max response (CRL-7250) -13.3% and 3.74% | max response (HEK293) 1.58% and -3.42% | max response (HaCat [1]) -14.1% | outcome (HaCat [1]) | max response (KB-3-1) 1.49% and -2.93% | max response (NIH3T3) 2.78% | outcome (NIH3T3) | outcome (HACAT [2]) | Potency (MCC-13) | Potency (MCC-26)

Cc1cn([C@H]2C=C[C@@H](CO)O2)c(=O)[nH]c1=O
inactive: Potency (P93_24) | Potency (P94_40) | Potency (PAD) | Potency (PC15) | Potency (PC26) | Potency (PC49) | Potency (SC27B) | Potency (TAB109) | Potency (TAB113) | Potency (TAB165) | Potency (W2) | max response (CRL-7250) -12.9% and -2.54% | max response (HEK293) -0.556% and 1.63% | max response (HaCat [1]) 4.4% and -10.3% | outcome (KB-3-1) | max response (NIH3T3) 1.04% and -9.57% | Potency (MCC-13) | Potency (MCC-26)

Nc1ccn([C@H]2CC[C@@H](CO)O2)c(=O)n1
inactive: max response (CRL-7250) -6.37% and 1.28% | outcome (HEK293) | max response (HaCat [1]) -8.68% | outcome (HaCat [1]) | max response (NIH3T3) -7.7% and 2.02% | outcome (HACAT [2]) | outcome (HEK293T) | Potency (MCC-13) | Potency (MCC-26)

Fc1ccc([C@@H]2CCNC[C@H]2COc2ccc3c(c2)OCO3)cc1
inactive: max response (CRL-7250) -5.94% | max response (HEK293) -24.9% | outcome (HaCat [1]) | max response (KB-3-1) -16.5% and -9.57% | max response (NIH3T3) -13.3% | outcome (HACAT [2]) | Potency (MCC-13)

NS(=O)(=O)c1cc2c(cc1Cl)NCNS2(=O)=O
inactive: Potency (P93_24) | Potency (P94_40) | Potency (PAD) | Potency (PC15) | Potency (PC26) | Potency (PC49) | Potency (SC27B) | Potency (TAB109) | Potency (TAB113) | Potency (TAB165) | Potency (W2) | outcome (CRL-7250) | outcome (HEK293) | max response (HaCat [1]) 0.753% | outcome (HaCat [1]) | max response (KB-3-1) 23% and 9.86% | max response (NIH3T3) -2.86% and -1.17% | outcome (HACAT [2]) | outcome (HEK293T) | Potency (MCC-13) | Potency (MCC-26)

Nc1nnc(-c2cccc(Cl)c2Cl)c(N)n1
inactive: Potency (P93_24) | Potency (P94_40) | Potency (PAD) | Potency (PC15) | Potency (PC26) | Potency (PC49) | Potency (SC27B) | Potency (TAB109) | Potency (TAB113) | Potency (TAB165) | Potency (W2) | max response (CRL-7250) -7.91% and -8.11% | max response (HEK293) -5.08% and 0.349% | outcome (HaCat [1]) | max response (KB-3-1) 6.78% and 8.12% | outcome (NIH3T3) | outcome (HACAT [2]) | Potency (MCC-13)

Cc1ccccc1N1C(=O)c2cc(S(N)(=O)=O)c(Cl)cc2NC1C (stereo not given)
inactive: max response (CRL-7250) -4.5% | outcome (HEK293) | max response (HaCat [1]) 0.851% | outcome (HaCat [1]) | max response (NIH3T3) 4.24% | outcome (NIH3T3) | outcome (HACAT [2]) | outcome (HEK293T) | Potency (MCC-13) | Potency (MCC-26)

CN1C2CCC1CC(OC(=O)C(CO)c1ccccc1)C2 (stereo not given)
inactive: max response (CRL-7250) -10.2% | max response (HEK293) 0.412% | outcome (HaCat [1]) | max response (KB-3-1) 0.626% | max response (NIH3T3) -0.822% | outcome (HACAT [2]) | Potency (MCC-13) | Potency (MCC-26)

CN(CCOc1ccc(NS(C)(=O)=O)cc1)CCc1ccc(NS(C)(=O)=O)cc1
inactive: Potency (P94_40) | Potency (PAD) | Potency (PC15) | Potency (PC26) | Potency (PC49) | Potency (SC27B) | Potency (TAB109) | Potency (TAB113) | Potency (TAB165) | Potency (W2) | outcome (CRL-7250) | outcome (HEK293) | max response (HaCat [1]) 2.47% | outcome (HaCat [1]) | outcome (NIH3T3) | outcome (HACAT [2]) | outcome (HEK293T) | Potency (MCC-13)
